The values that follow come from ChEMBL document CHEMBL3988442, “University of Dundee, Small-Polar-MMV Screening Library” (2021).

For some assays here: Measured potencies and affinities stand elsewhere.

Holding throughout (design): scale not given: direction of the effect not stated beside the values
Assay [1] deals with Protein translocase subunit SecA (Escherichia coli (strain K12)) (UniProt P10408). Description: Assay to Identify E. coli SecA ATPase Inhibitors. The assay is classed as functional. Particulars: 30 µM.
Sequence of Protein translocase subunit SecA (Escherichia coli (strain K12)) (P10408 whole entry): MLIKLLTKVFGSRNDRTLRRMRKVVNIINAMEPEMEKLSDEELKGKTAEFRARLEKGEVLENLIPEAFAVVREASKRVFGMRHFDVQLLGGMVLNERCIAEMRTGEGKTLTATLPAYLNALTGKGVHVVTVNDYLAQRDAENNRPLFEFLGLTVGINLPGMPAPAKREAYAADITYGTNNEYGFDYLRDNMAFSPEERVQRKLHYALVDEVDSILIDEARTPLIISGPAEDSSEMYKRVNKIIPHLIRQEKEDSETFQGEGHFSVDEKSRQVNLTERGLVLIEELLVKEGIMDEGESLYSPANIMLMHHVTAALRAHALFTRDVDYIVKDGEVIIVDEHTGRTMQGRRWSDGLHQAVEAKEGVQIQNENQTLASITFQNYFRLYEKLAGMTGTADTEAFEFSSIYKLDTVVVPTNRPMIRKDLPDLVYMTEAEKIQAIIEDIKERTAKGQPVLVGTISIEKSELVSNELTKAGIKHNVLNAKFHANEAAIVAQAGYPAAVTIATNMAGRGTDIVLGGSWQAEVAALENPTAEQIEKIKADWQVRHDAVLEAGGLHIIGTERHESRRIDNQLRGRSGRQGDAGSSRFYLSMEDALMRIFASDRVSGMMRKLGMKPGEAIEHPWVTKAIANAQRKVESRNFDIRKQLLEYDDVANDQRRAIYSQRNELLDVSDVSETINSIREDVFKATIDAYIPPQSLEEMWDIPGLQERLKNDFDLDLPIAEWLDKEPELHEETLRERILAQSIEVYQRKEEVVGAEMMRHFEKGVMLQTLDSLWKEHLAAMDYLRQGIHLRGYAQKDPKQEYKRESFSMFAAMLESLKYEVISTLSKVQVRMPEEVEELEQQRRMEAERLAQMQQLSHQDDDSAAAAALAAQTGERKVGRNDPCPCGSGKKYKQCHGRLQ
The target in assay [2] is T1, Ubiquitin-activating enzyme e1, putative (Leishmania donovani (strain BPK282A1)) (UniProt E9BSI1).
T1 sequence (whole entry): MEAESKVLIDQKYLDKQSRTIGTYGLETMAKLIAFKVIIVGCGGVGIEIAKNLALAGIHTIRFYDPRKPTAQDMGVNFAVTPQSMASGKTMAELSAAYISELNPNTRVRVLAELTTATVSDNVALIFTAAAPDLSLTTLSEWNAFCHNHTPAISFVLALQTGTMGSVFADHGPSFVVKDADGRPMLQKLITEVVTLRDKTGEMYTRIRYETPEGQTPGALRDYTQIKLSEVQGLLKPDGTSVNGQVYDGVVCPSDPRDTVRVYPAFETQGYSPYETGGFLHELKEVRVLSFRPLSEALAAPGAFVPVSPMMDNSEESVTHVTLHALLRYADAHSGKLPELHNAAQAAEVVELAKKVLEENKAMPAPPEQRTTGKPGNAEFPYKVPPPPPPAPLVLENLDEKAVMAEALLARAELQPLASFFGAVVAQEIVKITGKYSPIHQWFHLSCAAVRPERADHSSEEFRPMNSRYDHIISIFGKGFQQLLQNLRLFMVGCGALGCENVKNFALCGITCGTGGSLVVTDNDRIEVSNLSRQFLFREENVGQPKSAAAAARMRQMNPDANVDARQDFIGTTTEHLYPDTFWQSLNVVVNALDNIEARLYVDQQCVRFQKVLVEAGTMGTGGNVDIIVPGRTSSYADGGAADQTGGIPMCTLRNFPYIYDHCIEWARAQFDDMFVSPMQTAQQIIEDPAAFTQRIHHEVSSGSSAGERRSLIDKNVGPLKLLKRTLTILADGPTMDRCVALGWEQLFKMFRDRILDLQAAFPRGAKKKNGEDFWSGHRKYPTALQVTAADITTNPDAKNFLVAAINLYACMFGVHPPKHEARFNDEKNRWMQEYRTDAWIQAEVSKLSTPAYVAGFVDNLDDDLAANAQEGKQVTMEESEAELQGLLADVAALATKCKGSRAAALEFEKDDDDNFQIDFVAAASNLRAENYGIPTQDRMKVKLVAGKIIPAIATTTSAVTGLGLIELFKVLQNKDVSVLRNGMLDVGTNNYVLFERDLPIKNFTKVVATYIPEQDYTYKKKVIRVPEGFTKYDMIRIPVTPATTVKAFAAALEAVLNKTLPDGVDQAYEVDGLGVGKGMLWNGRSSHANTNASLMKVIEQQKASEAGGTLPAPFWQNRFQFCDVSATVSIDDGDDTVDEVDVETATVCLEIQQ
The assay can be described thus: Leishmania donovani Ubiquitin Activating Enzyme (LdE1). Type of assay: functional. Particulars: 30 µM.

Assay [3] concerns the target T2, Aspartate--tRNA(Asp/Asn) ligase (Mycobacterium tuberculosis (strain ATCC 25618 / H37Rv)) (UniProt P9WFW3). Also: in the data most compounds retested in dose-response had high values.
T2 sequence (whole entry): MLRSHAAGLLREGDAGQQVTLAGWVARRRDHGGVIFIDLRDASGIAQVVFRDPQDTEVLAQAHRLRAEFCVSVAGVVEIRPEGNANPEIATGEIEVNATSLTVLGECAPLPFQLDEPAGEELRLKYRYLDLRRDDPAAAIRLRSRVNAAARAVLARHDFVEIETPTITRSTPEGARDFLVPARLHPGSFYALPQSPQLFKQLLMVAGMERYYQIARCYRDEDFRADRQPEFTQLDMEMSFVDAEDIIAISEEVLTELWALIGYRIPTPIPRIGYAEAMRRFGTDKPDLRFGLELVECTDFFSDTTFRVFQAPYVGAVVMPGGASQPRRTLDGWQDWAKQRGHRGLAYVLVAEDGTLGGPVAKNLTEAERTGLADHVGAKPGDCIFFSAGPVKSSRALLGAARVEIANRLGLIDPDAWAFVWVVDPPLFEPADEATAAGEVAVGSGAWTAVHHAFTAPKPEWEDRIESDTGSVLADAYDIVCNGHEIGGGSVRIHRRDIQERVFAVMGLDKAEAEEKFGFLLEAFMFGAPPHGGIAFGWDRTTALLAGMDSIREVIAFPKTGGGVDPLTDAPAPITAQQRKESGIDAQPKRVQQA
The assay can be described thus: Assay for Asp RNA synthetase-1 from Mycobacterium tuberculosis. The assay is classed as functional. Conditions: 30 µM.

The target in assay [4] is AMP-activated protein kinase, AMPK (Homo sapiens) (UniProt P54646+O43741+P54619+Q9UGJ0+Q9Y478+Q13131+Q9UGI9). The assay can be described thus: AMP-dependent Kinase enzyme assay. An in vitro enzyme assay that detects ADP turnover that is directly proportional to AMPK activity. This uses naive AMPK that is activated during the assay with MK-8722. Type of assay: functional. Conditions: 30 µM.

The target in assay [5] is Sialic acid-binding Ig-like lectin 9 (Homo sapiens) (UniProt Q9Y336). Description: Hs-Siglec9 ALPHAscreen SOP 20170721. Conditions: 10 µM.
Sequence of Sialic acid-binding Ig-like lectin 9 (Homo sapiens) (Q9Y336 whole entry): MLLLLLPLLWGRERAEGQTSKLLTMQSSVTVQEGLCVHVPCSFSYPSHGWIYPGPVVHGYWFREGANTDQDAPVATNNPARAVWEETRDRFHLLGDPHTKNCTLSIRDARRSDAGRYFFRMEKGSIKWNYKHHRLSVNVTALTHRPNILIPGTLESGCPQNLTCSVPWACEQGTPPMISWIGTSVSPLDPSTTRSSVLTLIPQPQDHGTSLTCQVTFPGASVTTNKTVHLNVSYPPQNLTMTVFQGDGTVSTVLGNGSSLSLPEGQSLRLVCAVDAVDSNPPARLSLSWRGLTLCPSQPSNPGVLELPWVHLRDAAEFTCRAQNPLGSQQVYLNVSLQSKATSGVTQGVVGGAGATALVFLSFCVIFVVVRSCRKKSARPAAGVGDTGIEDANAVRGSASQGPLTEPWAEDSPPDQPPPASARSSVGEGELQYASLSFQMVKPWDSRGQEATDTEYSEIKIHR
In a further assay the test system is Trypanosoma cruzi. Description: Trypanosoma cruzi phosphomannomutase and mannose-1-phosphate guanylyltransferase assay. Type of assay: functional. Particulars: 10 µM.
For assay [6], the target named is T3, Arginase-2, mitochondrial (Homo sapiens) (UniProt P78540).
T3 sequence (whole entry): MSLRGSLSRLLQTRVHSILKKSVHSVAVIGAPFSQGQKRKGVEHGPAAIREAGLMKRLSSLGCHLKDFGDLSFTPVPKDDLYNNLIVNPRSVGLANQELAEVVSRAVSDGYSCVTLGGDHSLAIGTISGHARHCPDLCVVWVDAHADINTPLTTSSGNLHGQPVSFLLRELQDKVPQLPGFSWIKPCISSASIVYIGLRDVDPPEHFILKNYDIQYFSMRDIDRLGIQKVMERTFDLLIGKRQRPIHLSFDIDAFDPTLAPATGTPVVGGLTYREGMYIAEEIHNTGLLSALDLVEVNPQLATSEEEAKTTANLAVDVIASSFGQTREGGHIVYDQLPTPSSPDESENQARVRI
Description: in vitro enzyme assay to detect the production of urea directly proportional to the activity of Arginase II. Also: in the data most compounds retested in dose-response had high values. The assay is classed as functional. Conditions: 33.3 µM.

The target of assay [7] is T4, Proteasome subunit beta (Trypanosoma cruzi) (UniProt O96673).
T4 sequence (whole entry): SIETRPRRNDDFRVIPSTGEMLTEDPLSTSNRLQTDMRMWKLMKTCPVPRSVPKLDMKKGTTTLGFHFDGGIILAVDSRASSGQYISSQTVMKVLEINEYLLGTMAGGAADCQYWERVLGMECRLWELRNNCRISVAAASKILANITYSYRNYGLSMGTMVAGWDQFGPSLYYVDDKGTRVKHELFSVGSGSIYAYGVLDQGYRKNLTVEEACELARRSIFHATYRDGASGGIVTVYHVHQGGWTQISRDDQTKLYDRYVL
Description: Trypanosoma cruzi proteasome chymotrypsin-like activity (TcProtChymo) assay. Also: in the data most compounds retested in dose-response had high values. The assay is classed as functional. Particulars: 9.37 µM.

The species entered for another assay is Homo sapiens. Description: To identify inhibition of the IFN signalling (Jak-Stat) pathway via expression of an eGFP reporter gene under the control of an IFN-stimulated response element (ISRE) containing MxA promoter. Type of assay: functional. Conditions: 30 µM.
The target of assay [8] is Shiga toxin 2 (Escherichia coli O157:H7) (UniProt P09385+P09386). Description: E. coli 0.157:H7 Shiga Toxin SOP - stx2 screening assay. Type of assay: functional. Particulars: 30 µM.
The target in assay [9] is T5, Tyrosyl-tRNA synthetase, putative (Trypanosoma cruzi (strain CL Brener)) (UniProt Q4DSP6).
T5 sequence (whole entry): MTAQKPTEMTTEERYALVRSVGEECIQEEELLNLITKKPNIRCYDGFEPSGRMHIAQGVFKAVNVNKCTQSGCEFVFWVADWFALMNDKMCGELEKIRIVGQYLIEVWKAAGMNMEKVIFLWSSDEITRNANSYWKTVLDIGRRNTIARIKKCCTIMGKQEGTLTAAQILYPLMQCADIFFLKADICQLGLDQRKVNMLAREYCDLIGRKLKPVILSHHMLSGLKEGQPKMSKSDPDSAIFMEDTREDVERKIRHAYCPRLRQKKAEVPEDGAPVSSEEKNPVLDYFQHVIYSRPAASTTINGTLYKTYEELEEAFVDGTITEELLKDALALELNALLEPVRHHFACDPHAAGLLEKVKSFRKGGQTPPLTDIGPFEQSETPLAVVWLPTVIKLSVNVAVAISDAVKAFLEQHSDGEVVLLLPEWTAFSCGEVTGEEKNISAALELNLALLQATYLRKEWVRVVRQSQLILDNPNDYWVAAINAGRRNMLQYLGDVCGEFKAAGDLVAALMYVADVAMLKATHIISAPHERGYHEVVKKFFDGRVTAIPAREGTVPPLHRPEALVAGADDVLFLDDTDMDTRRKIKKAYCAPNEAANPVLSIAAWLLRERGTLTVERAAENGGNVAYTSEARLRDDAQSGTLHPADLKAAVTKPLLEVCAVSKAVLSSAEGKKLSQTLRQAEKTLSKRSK
The assay can be described thus: Trypanosoma cruzi tyrosyl tRNA synthetase (TcYRS) _High Tyrosine SOP. Also: in the data most compounds retested in dose-response had high values. Conditions: 30 µM. Type of assay: functional.

The target in assay [10] is T5, Tyrosyl-tRNA synthetase, putative (Trypanosoma cruzi (strain CL Brener)). Description: Trypanosoma cruzi tyrosyl tRNA synthetase (TcYRS) SOP. The assay is classed as functional. Conditions: 30 µM.
Assay [11] addresses Chromo domain-containing protein 1 (Saccharomyces cerevisiae (strain ATCC 204508 / S288c) (Baker's yeast)) (UniProt P32657). The assay can be described thus: ScCHD-1 Enzyme Inhibition Assay. Also: in the data most compounds retested in dose-response had high values. Conditions: 30 µM. The assay is classed as functional.

Sequence of Chromo domain-containing protein 1 (Saccharomyces cerevisiae (strain ATCC 204508 / S288c) (Baker's yeast)) (P32657 whole entry, the tested form may be a part): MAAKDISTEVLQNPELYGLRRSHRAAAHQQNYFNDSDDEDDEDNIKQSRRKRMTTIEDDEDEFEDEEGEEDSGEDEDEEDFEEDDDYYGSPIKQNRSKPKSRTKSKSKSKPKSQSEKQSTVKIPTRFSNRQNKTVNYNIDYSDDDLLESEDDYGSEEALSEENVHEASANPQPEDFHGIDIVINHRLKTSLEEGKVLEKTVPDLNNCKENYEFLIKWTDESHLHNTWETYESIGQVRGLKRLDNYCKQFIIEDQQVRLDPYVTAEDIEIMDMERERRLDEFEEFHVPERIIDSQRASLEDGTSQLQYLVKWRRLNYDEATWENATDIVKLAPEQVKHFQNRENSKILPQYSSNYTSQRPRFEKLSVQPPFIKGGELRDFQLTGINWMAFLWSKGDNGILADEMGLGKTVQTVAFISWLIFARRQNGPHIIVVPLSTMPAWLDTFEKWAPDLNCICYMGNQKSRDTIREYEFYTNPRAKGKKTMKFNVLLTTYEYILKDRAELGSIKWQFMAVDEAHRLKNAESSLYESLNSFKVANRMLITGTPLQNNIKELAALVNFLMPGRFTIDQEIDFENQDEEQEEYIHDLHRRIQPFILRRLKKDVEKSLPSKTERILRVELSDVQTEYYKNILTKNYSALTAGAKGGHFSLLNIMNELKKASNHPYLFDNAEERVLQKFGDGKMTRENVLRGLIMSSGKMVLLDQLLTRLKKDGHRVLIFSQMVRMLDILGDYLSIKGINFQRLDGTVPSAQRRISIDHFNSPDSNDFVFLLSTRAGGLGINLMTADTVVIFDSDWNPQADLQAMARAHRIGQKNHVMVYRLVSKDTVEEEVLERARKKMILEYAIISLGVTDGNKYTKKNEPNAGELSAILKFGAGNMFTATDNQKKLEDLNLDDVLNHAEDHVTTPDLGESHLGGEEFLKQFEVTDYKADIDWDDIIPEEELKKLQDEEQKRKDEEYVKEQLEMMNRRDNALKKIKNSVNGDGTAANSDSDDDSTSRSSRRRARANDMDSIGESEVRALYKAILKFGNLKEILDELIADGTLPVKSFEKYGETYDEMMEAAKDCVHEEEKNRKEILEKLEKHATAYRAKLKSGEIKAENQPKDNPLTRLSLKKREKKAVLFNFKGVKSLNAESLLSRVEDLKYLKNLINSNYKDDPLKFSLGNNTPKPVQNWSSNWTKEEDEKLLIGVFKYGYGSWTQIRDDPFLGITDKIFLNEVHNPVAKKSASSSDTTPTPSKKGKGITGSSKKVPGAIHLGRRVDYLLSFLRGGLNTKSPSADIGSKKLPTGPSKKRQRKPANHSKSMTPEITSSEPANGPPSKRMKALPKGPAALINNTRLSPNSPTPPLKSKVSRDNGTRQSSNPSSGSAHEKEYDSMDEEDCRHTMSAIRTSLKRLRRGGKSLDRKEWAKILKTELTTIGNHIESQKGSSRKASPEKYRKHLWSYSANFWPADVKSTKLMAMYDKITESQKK

In the case of `Cc1ccccc1CC(C)NCc1c(C)nn(C)c1N1CCOCC1` (stereo not given), the Percent Effect in assay [1] was -3.17%; in assay [2], -1.39%; in [3], -4.34%; in assay [4], -1.27%; in assay [5], -1.05%; in the assay with Trypanosoma cruzi it was 5.93%. For the same compound, the Percent Effect in assay [6] is -2.21%; in [7], 2.46%; in the assay filed under Homo sapiens, -20.6%; in assay [8], 16.3%; in assay [9], 3.16%; in assay [10], 2.56%. For the same compound, in assay [11], the Percent Effect is 102%.
Regarding `CCCN1CCN(Cc2nccn2CC)C(C)C1` (stereo not given), the Percent Effect in assay [1] is -1.91%; in [2], 13.5%; in assay [3], 1.06%; in assay [4] it was -5.87%; in assay [5] it was -10.4%; in the assay on Trypanosoma cruzi it was -2.54%. For the same compound, the Percent Effect in assay [6] was -1.67%; in assay [7], 8.54%; in the assay listed under Homo sapiens, 32.2%; in assay [8], -11.5%; in assay [9] it was 8.91%; in assay [10], 8.54%. The Percent Effect in assay [11] is -3.53%.
For the compound `Cc1cc(CN2CC[C@H]3OCC[C@@]3(C(=O)NC(C)C)C2)no1`, the Percent Effect in assay [1] was -1.37%; in assay [2] it was 15.6%; in [3] it was 0.364%; in assay [4], 0.843%; in assay [5], 5.07%; in the assay with Trypanosoma cruzi, 0.888%. Moreover, the Percent Effect in [6] is 4.52%; in assay [7], 10.4%; in the assay filed under Homo sapiens, 16.3%; in assay [8], -28.2%; in assay [9], 5.29%; in [10], 11.5%. Besides, the Percent Effect in [11] is -5.46%.
Regarding `CC(C)(C)n1cc(C2=CCN(CCc3ccccc3)CC2)cn1`, the Percent Effect is 0.726% in [1]; 1.39% in [2]; -2.65% in assay [3]; -7.35% in assay [4]; -1.87% in assay [5]; 5.93% in the assay with Trypanosoma cruzi. Further, the Percent Effect was 24.3% in assay [6]; 14.7% in assay [7]; 11.7% in the assay filed under Homo sapiens; -75.6% in assay [8]; 6.32% in [9]; 12.8% in assay [10]. Further, the Percent Effect in assay [11] is -5.1%.
As for `Cc1noc(C)c1CN1CCOC2(CCCN(c3nccs3)C2)C1` (stereo not given), the Percent Effect is -8.9% in assay [1]; 8% in assay [2]; 7.92% in assay [3]; 26.5% in assay [4]; 1.44% in assay [5]; -6.18% in the assay on Trypanosoma cruzi. In addition, the Percent Effect in assay [6] was -56.1%; in assay [7], 2.91%; in the assay listed under Homo sapiens it was 21.7%; in [8] it was -14.3%; in assay [9], -7.29%; in assay [10] it was -30%. Further, the Percent Effect in [11] was -4.72%.
